Measurements published in PubChem BioAssay (Tox21).
Several values for one entry are separate records, joined by “and”; a condition that tells them apart may be missing. Equal values may be shown once. Inconclusive results are not listed. Entries that show only a call come without a potency. Some structures have more than one record in an assay (separate samples or runs), and their calls can disagree. Activity calls are given as the source filed them. Calls come from the whole dose curve; as a rule, active = well fitted activation curve with a large enough effect in the repeat runs; inconclusive = weak or mixed curves; inactive = no such curve, though single readings can be large or run the other way.

Molecular target: Nuclear receptor subfamily 1 group I member 2 (Homo sapiens) (UniProt O75469)
Experiment: Human pregnane X receptor (PXR) small molecule agonists, qHTS assay (AID 1346982); note: nearly all actives have a fitted effect of over 35% in size
Settings: PXR-Luc HepG2, CYP3A4 luciferase reporter, 24 h; series mostly up to 92.4 µM
Excerpt: National Center for Advancing Translational Sciences [NCATS]
NIH Chemical Genomics Center [NCGC]
U.S. Environmental Protection Agency [EPA]
National Institutes of Environmental Health Sciences [NIEHS]
National Toxicology Program [NTP]
The human pregnane X receptor (hPXR) regulates the expression of several drug metabolizing enzymes and induction of these proteins is a major mechanism for developing drug resistance in cancer. One such key enzyme catalyzing the drug metabolism is cytochrome P450 3A4 (CYP3A4). Changes in CYP3A4 expression affect drug metabolism, thereby reducing the therapeutic efficacy and altering toxicological response to a drug and which finally causes adverse drug interaction. To screen Tox21 libraries for compounds that activate hPXR-mediated CYP3A4 gene expression, PXR-Luc HepG2 cells were used.
PXR-Luc HepG2 cells were dispensed at 2,000 per well in 5uL of assay medium containing 5% charcoal-stripped FBS into white solid bottom 1536-well plates (Corning Life Sciences, Corning, NY) using a Multidrop Combi (Thermo Scientific, Waltham, MA) dispenser. The assay plates were incubated at 37 C and 5% CO2 for 5hr, and then 23nL of compounds dissolved in DMSO and positive control were transferred using a Pintool station (Wako, San Diego, CA). The assay plates were incubated at 37C and 5% CO2 for 24hr. For luciferase read, 4uL of ONE-Glo reagent (Promega Corporation, Madison, WI) was added to each well of the assay plates using Flying Reagent Dispenser (FRD, Aurora Discovery, San Diego, CA) and incubated the assay plates at room temperature for 30min. The luminescence signal was quantified using a ViewLux plate reader (Perkin Elmer, Shelton, CT).
Potency is the fitted concentration of half-maximal effect.

Chain of Nuclear receptor subfamily 1 group I member 2 (Homo sapiens) (O75469 whole entry, looked up): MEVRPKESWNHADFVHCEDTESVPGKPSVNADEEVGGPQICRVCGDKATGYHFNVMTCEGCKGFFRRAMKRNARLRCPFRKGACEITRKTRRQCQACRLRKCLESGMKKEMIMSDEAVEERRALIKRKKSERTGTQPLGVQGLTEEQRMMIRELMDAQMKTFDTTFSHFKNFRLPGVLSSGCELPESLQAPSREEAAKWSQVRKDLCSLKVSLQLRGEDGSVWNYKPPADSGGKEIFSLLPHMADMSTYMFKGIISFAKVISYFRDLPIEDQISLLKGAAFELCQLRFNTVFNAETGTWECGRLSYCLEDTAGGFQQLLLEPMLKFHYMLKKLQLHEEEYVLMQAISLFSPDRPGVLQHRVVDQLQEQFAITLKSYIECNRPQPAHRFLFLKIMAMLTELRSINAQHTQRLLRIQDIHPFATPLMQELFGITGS

SMILES | Potency
O=C(O)c1ccc(O)cc1 | inactive
OC[C@@H](O)[C@@H](O[C@@H]1O[C@H](CO)[C@H](O)[C@H](O)[C@H]1O)[C@H](O)[C@@H](O)CO | inactive
CNC[C@H](O)c1ccc(O)c(O)c1 | inactive
Nc1ccc(N)c(Cl)c1 | 21.6 µM (active) and 48.6 µM (active)
O=C1CCc2ccccc2O1 | inactive
CC[C@]12CCCN3CCc4c(n(c5ccccc45)[C@@](O)(C(=O)OC)C1)[C@@H]32 | 30.6 µM (active) and 9.44 µM (active)
COCCOCCOCCO | inactive
O=S1(=O)CCCO1 | inactive
CCOC(=O)C(C)Oc1ccc(Oc2cnc3cc(Cl)ccc3n2)cc1 (stereo not given) | inactive
O=[Se](O)O | inactive
CCCOCCO | inactive
Nc1cc([N+](=O)[O-])ccc1C(=O)O | inactive
CC1=CC(C)(C)Nc2ccccc21 | 8.41 µM (active)
CCCCCC1C(=O)CCC1CC(=O)OC (stereo not given) | inactive
c1ccc2c(c1)ccc1cc3c(ccc4ccccc43)cc12 | 3.03 µM (active) and 1.71 µM (active)
Oc1ccc(C(c2ccc(O)cc2)C(Cl)(Cl)Cl)cc1 | inactive and 61.1 µM (active)
CC(=O)O[C@]1(C(C)=O)CC[C@H]2[C@@H]3C=C(Cl)C4=CC(=O)CC[C@]4(C)[C@H]3CC[C@@]21C | 68.5 µM (active) and inactive
O=C(O)CCCCCCCCCCCC(=O)O | inactive
Cc1ccc(/C(=C\CN2CCCC2)c2ccccn2)cc1 | inactive
C1COCCN1 | inactive

SMILES | Potency
CCCCCCCCCCCCCO | inactive
CCC(Cc1c(I)cc(I)c(N)c1I)C(=O)O (stereo not given) | 52.8 µM (active)
Cc1ccc2c(c1)C(=O)OC2=O | inactive
CC(=O)Nc1ccc2c(c1)Cc1cc(NC(C)=O)ccc1-2 | 17.2 µM (active) and 7.7 µM (active)
NC[C@H](O)c1ccc(O)c(O)c1 | inactive
CCCCCC=O | inactive
O=C(O)CCCC(=O)O | inactive
C[N+](C)(C)CCO | inactive
O=C(O)COCCN1CCN(C(c2ccccc2)c2ccc(Cl)cc2)CC1 (stereo not given) | inactive
[Na+] | inactive
Nc1ccc2c(c1)C(=O)c1ccccc1C2=O | 190 nM (active) and 486 nM (active)
CCCCCCCC/C=C\CCCCCCCC(=O)O | inactive
CC1(C)C(C=C(Cl)Cl)C1C(=O)OCc1cccc(Oc2ccccc2)c1 (stereo not given) | 24.2 µM (active)
FC(F)(F)C(Cl)Br (stereo not given) | inactive
CC(=O)OC(C)C | inactive
CC(C)=CCO | 62.6 µM (active) and inactive
CN(C)/N=N/c1nc[nH]c1C(N)=O | inactive
CCCCCCC(C)O (stereo not given) | inactive
C=CCNCC=C | inactive
Clc1ccc(Sc2cc(Cl)c(Cl)cc2Cl)cc1 | 59.5 µM (active) and inactive
